Drawing on publication PMC9911399, “Two distinct binding modes provide the RNA-binding protein RbFox with extraordinary sequence specificity”, this text covers binding signal for 31 molecules.

T1: RBFOX1 RRM RbFoxmut (Fox-RRM*) (Homo sapiens, UniProt Q9NWB1 109-208, R118D;E147R;N151S;E152T)
T1 sequence: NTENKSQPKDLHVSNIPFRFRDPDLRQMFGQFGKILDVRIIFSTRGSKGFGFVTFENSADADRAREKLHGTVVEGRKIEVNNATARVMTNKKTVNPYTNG

B1: UGAAGGC (DNA:RNA)
RNA: GGGAGACCGGAAUUCAGAUUGUCCUGAAGGCUUAAAUCCCGUCGUAGCCACCA
DNA 1: CAATCTGAATTCCGGTCTCCC
DNA 2: TGGTGGCTACGACGGGATT
B2: AUUUCAU (DNA:RNA)
RNA: GGGAGACCGGAAUUCAGAUUGUCCAUUUCAUUUAAAUCCCGUCGUAGCCACCA
DNA 1: CAATCTGAATTCCGGTCTCCC
DNA 2: TGGTGGCTACGACGGGATT
B3: CACACCG (DNA:RNA)
RNA: B2 RNA with A25C, U26A, U27C, U28A, A30C, U31G
DNA 1: CAATCTGAATTCCGGTCTCCC
DNA 2: TGGTGGCTACGACGGGATT
B4: UGGGUAU (DNA:RNA)
RNA: B2 RNA with A25U, U26G, U27G, U28G, C29U
DNA 1: CAATCTGAATTCCGGTCTCCC
DNA 2: TGGTGGCTACGACGGGATT
B5: GUUCCGU (DNA:RNA)
RNA: B2 RNA with A25G, U28C, A30G
DNA 1: CAATCTGAATTCCGGTCTCCC
DNA 2: TGGTGGCTACGACGGGATT
B6: AUAUCCC (DNA:RNA)
RNA: B2 RNA with U27A, A30C, U31C
DNA 1: CAATCTGAATTCCGGTCTCCC
DNA 2: TGGTGGCTACGACGGGATT
B7: UGAUACC (DNA:RNA)
RNA: B1 RNA with A28U, G29A, G30C
DNA 1: CAATCTGAATTCCGGTCTCCC
DNA 2: TGGTGGCTACGACGGGATT
B8: CCUAGCC (DNA:RNA)
RNA: B1 RNA with U25C, G26C, A27U, G30C
DNA 1: CAATCTGAATTCCGGTCTCCC
DNA 2: TGGTGGCTACGACGGGATT
B9: GGAAGUC (DNA:RNA)
RNA: B1 RNA with U25G, G30U
DNA 1: CAATCTGAATTCCGGTCTCCC
DNA 2: TGGTGGCTACGACGGGATT
B10: UUGUUCG (DNA:RNA)
RNA: B2 RNA with A25U, U27G, C29U, A30C, U31G
DNA 1: CAATCTGAATTCCGGTCTCCC
DNA 2: TGGTGGCTACGACGGGATT
B11: UGGUACG (DNA:RNA)
RNA: B1 RNA with A27G, A28U, G29A, G30C, C31G
DNA 1: CAATCTGAATTCCGGTCTCCC
DNA 2: TGGTGGCTACGACGGGATT
B12: CGGUACG (DNA:RNA)
RNA: B2 RNA with A25C, U26G, U27G, C29A, A30C, U31G
DNA 1: CAATCTGAATTCCGGTCTCCC
DNA 2: TGGTGGCTACGACGGGATT
B13: UUGUCCG (DNA:RNA)
RNA: B2 RNA with A25U, U27G, A30C, U31G
DNA 1: CAATCTGAATTCCGGTCTCCC
DNA 2: TGGTGGCTACGACGGGATT
B14: GUCCUUG (DNA:RNA)
RNA: B2 RNA with A25G, U27C, U28C, C29U, A30U, U31G
DNA 1: CAATCTGAATTCCGGTCTCCC
DNA 2: TGGTGGCTACGACGGGATT
B15: UGGUACC (DNA:RNA)
RNA: B1 RNA with A27G, A28U, G29A, G30C
DNA 1: CAATCTGAATTCCGGTCTCCC
DNA 2: TGGTGGCTACGACGGGATT
B16: GUAACCG (DNA:RNA)
RNA: B2 RNA with A25G, U27A, U28A, A30C, U31G
DNA 1: CAATCTGAATTCCGGTCTCCC
DNA 2: TGGTGGCTACGACGGGATT
B17: UGAUCUC (DNA:RNA)
RNA: B1 RNA with A28U, G29C, G30U
DNA 1: CAATCTGAATTCCGGTCTCCC
DNA 2: TGGTGGCTACGACGGGATT
B18: UGCUGAG (DNA:RNA)
RNA: B1 RNA with A27C, A28U, G30A, C31G
DNA 1: CAATCTGAATTCCGGTCTCCC
DNA 2: TGGTGGCTACGACGGGATT
B19: CGAUUGU (DNA:RNA)
RNA: B1 RNA with U25C, A28U, G29U, C31U
DNA 1: CAATCTGAATTCCGGTCTCCC
DNA 2: TGGTGGCTACGACGGGATT
B20: CGAAAUG (DNA:RNA)
RNA: B1 RNA with U25C, G29A, G30U, C31G
DNA 1: CAATCTGAATTCCGGTCTCCC
DNA 2: TGGTGGCTACGACGGGATT
B21: GAAUGUU (DNA:RNA)
RNA: B2 RNA with A25G, U26A, U27A, C29G, A30U
DNA 1: CAATCTGAATTCCGGTCTCCC
DNA 2: TGGTGGCTACGACGGGATT
B22: GUAAUGU (DNA:RNA)
RNA: B1 RNA with U25G, G26U, G29U, C31U
DNA 1: CAATCTGAATTCCGGTCTCCC
DNA 2: TGGTGGCTACGACGGGATT
B23: CGUCGUU (DNA:RNA)
RNA: B2 RNA with A25C, U26G, U28C, C29G, A30U
DNA 1: CAATCTGAATTCCGGTCTCCC
DNA 2: TGGTGGCTACGACGGGATT
B24: CGAAUGU (DNA:RNA)
RNA: B1 RNA with U25C, G29U, C31U
DNA 1: CAATCTGAATTCCGGTCTCCC
DNA 2: TGGTGGCTACGACGGGATT
B25: CCCCGAA (DNA:RNA)
RNA: B2 RNA with A25C, U26C, U27C, U28C, C29G, U31A
DNA 1: CAATCTGAATTCCGGTCTCCC
DNA 2: TGGTGGCTACGACGGGATT
B26: GAAAUGU (DNA:RNA)
RNA: B1 RNA with U25G, G26A, G29U, C31U
DNA 1: CAATCTGAATTCCGGTCTCCC
DNA 2: TGGTGGCTACGACGGGATT
B27: GGAAUGU (DNA:RNA)
RNA: B1 RNA with U25G, G29U, C31U
DNA 1: CAATCTGAATTCCGGTCTCCC
DNA 2: TGGTGGCTACGACGGGATT
B28: CGAAUUG (DNA:RNA)
RNA: B1 RNA with U25C, G29U, G30U, C31G
DNA 1: CAATCTGAATTCCGGTCTCCC
DNA 2: TGGTGGCTACGACGGGATT
B29: GAUGUUU (DNA:RNA)
RNA: B2 RNA with A25G, U26A, U28G, C29U, A30U
DNA 1: CAATCTGAATTCCGGTCTCCC
DNA 2: TGGTGGCTACGACGGGATT
B30: CCGAAUG (DNA:RNA)
RNA: B1 RNA with U25C, G26C, A27G, G29A, G30U, C31G
DNA 1: CAATCTGAATTCCGGTCTCCC
DNA 2: TGGTGGCTACGACGGGATT
B31: CACAGAG (DNA:RNA)
RNA: B1 RNA with U25C, G26A, A27C, G30A, C31G
DNA 1: CAATCTGAATTCCGGTCTCCC
DNA 2: TGGTGGCTACGACGGGATT

Where a chain is given by its changes, count along the chain named. In all, about 16,000 sequences were measured (“ka relative to ugcaugu”: median about 0.096, highest 2% from about 0.35 on). What follows is part of a selection rich in the highest values, with near analogues and random picks from the rest.

The target of this assay is T1, RBFOX1 RRM RbFoxmut (Fox-RRM*). Briefly: EMSA; HiTS-Eq, 1 nM pool, 10 min; buffer printed only for the single-RNA assays: 10 mM Tris pH 7.5, 150 mM NaCl, 3.4 mM EDTA, 0.001% NP-40, 30 C. The note with it: tags: His6 N-terminal (pET28a); label: 5' 32P. The method in brief: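 Purified wild-type or mutant RbFox RRM at increasing concentrations was equilibrated with 1 nM of 5′-radiolabelled RNA carrying 7 randomized nucleotides for 10 min in 50 µL. Unbound RNA was separated by 8% native PAGE and sequenced. Relative association constants came from read-count changes of each RNA species compared with the control reaction, normalised to the cognate motif.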
In the case of B1, the binding signal was 0.0677 KA relative to UGCAUGU.

Regarding B2, the binding signal is 0.12 KA relative to UGCAUGU.

As to B3, the binding signal was 0.12 KA relative to UGCAUGU.

Consider B4, for which the binding signal is 0.172 KA relative to UGCAUGU.

B5: the binding signal was 0.127 KA relative to UGCAUGU.

Take B6: the binding signal was 0.0954 KA relative to UGCAUGU.

Take B7: the binding signal was 0.103 KA relative to UGCAUGU.

Turning to B8, the binding signal is 0.149 KA relative to UGCAUGU.

Consider B9, for which the binding signal was 0.111 KA relative to UGCAUGU.

Take B10: the binding signal was 0.463 KA relative to UGCAUGU.

With B11, the binding signal was 0.367 KA relative to UGCAUGU.

As to B12, the binding signal is 0.24 KA relative to UGCAUGU.

As for B13, the binding signal was 0.188 KA relative to UGCAUGU.

Take B14: the binding signal is 0.116 KA relative to UGCAUGU.

Turning to B15, the binding signal is 0.133 KA relative to UGCAUGU.

For the molecule B16, the binding signal was 0.114 KA relative to UGCAUGU.

As for B17, the binding signal was 0.0775 KA relative to UGCAUGU.

As for B18, the binding signal is 0.102 KA relative to UGCAUGU.

Turning to B19, the binding signal is 0.206 KA relative to UGCAUGU.

Turning to B20, the binding signal was 0.101 KA relative to UGCAUGU.

In the case of B21, the binding signal is 0.884 KA relative to UGCAUGU.

With B22, the binding signal was 0.154 KA relative to UGCAUGU.

Regarding B23, the binding signal is 0.108 KA relative to UGCAUGU.

On to B24, for which the binding signal is 1.07 KA relative to UGCAUGU.

Consider B25, for which the binding signal is 0.136 KA relative to UGCAUGU.

For B26, the binding signal is 0.0843 KA relative to UGCAUGU.

B27: the binding signal is 0.959 KA relative to UGCAUGU.

As for B28, the binding signal is 0.141 KA relative to UGCAUGU.

On to B29, for which the binding signal is 0.125 KA relative to UGCAUGU.

On to B30, for which the binding signal is 1.39 KA relative to UGCAUGU.

For the molecule B31, the binding signal is 0.124 KA relative to UGCAUGU.
